Measles CPE: protection of cells from measles virus | protection (pct of control), % at 4 µM | Measles virus-infected cells, CPE protection, absorbance | AID 841 | actives 1.5% (n = 140,000); in the data active = protection mostly above about 24%, no sharp cut-off; inactive = mostly below about 26%
CYP2C9 inh: human CYP2C9 inhibition. P11712. CYP2C9 Supersomes, luciferin-H conversion, luminescence. inhibition, % at 5 µM. actives 20% (n = 96,000);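 active = blocking of liver enzyme CYP2C9 beyond about 50% at 5 µM, limit read from the data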
Target sequence (P11712 whole entry, looked up): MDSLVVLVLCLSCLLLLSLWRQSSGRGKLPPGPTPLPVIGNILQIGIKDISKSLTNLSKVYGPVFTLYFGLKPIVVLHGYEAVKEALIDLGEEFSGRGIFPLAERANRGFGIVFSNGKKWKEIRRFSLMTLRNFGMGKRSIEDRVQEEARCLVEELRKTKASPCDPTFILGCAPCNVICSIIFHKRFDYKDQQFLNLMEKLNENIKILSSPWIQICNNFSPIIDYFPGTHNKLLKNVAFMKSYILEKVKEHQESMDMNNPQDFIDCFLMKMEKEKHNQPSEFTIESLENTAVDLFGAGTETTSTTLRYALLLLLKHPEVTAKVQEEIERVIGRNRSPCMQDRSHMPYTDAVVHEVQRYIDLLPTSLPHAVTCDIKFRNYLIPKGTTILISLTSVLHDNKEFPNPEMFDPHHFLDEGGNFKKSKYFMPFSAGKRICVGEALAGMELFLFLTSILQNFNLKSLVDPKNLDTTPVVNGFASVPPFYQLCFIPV
CYP2C19 inhib: inhibitors of human CYP2C19; CYP2C19 Supersomes, luciferin-H EGE luminescence, 30 min; inhibition, % at 5 µM; actives 21% (n = 96,000);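 active = CYP2C19 inhibition above a set limit at 5 µM in the primary screen, cut at about 50% in these data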;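 note: plate controls were negative control wells for no effect and 2.5 mM tranylcypromine positive control for full effect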
CYP2C19 act: cytochrome P450 2C19 (human) activation; AID 1025; P33261; 96,000 tested, under 10 active; activation factor at 5 µM; recombinant CYP2C19, luciferin-H EGE luminescence; active compounds read high; 0 = fully inhibited enzyme, 1 = untreated enzyme;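 active = activation factor of at least 2 at 5 µM in the primary screen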;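 note: 0 = wells with 2.5 mM tranylcypromine and 1 = vehicle-only wells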
CYP2C9 activ: CYP2C9 (human) activation; P11712; recombinant CYP2C9, luciferin-H conversion, luminescence; active compounds read high; factor 1 = untreated enzyme, 0 = blocked; activation factor at 5 µM; actives 1.4% (n = 96,000); AID 1024;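 active = activation factor of 2 or more for CYP2C9 at a 5 µM dose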;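 note: 0 = sulfaphenazole-blocked wells and 1 = vehicle-only wells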
The depositor's hits bear a star; x = not tested or not shown. Hits are enriched below; roughly 22% of the tested compounds scored in any of these assays.

SMILES	Measles CPE	CYP2C9 inh	CYP2C19 inhib	CYP2C19 act	CYP2C9 activ
O=C(N/N=C/c1cccc(C(F)(F)F)c1)C1CCN(c2ncc(C(F)(F)F)cc2Cl)CC1	6	-61	-11	1.1	1.6
Cc1cccc(-[n+]2c(C)cc(C)c3c(=O)[nH]c(=O)[nH]c32)c1	6	x	x	x	x
CC(=O)NCCc1nc2ccccc2n1Cc1ccccc1	3	17	59*	0.4	0.8
CCC(=O)c1ccccc1OCCCN1C(=O)NC(C)(C)C1=O	3	48	62*	0.4	0.5
CN(Cc1ccc(F)cc1)C(=O)COc1ccccc1-c1ccccc1	1	x	x	x	x
COc1ccc(-c2c(NC(=O)c3ccco3)n(C)c3ccccc3c2=O)cc1	6	-21	-6	1.1	1.2
CCc1ccc(NC(=O)CSc2nc3n[nH]c(C)c3c(=N)n2-c2cccc(OC)c2)cc1	8	x	x	x	x
CN(C1CCCCC1)S(=O)(=O)c1ccc(-n2cnnn2)cc1	6	25	100*	0	0.7
CC(CCc1ccccc1)NC(=O)CN1CCN(Cc2ccccc2)C1=O (stereo not drawn)	22	23	8	0.9	0.8
Cc1ccc(C2CC(c3ccco3)n3ncnc3N2)cc1 (stereo not drawn)	5	34	91*	0.1	0.7
CC(C)(C)NC(=O)c1sccc1C(=O)O	15	x	x	x	x
O=C(Cc1c(O)c2ccccc2[nH]c1=O)OC1CCCCC1	9	-1	-1	1	1
COc1cc2cc(C(c3nnnn3C(C)(C)C)N3CCc4ccccc4C3)c(=O)[nH]c2cc1OC (stereo not drawn)	6	81*	65*	0.3	0.2
CCCNc1c(NC(C)=O)c(=O)oc2ccccc12	17	x	x	x	x
C=CCCC(=O)Nc1nc(C)c(-c2csc(Nc3ccccc3OC)n2)s1	2	57*	17	0.8	0.4
CN1C(=O)CSc2ccc(NC(=O)NCc3cccnc3)cc21	31	72*	56*	0.4	0.3
O=C(NCCc1ccccc1)c1cccnc1N1CCCCCC1	36*	61*	72*	0.3	0.4
Cc1ccc(/C=C2/Sc3ccccc3N(CC(=O)NCCCOC(C)C)C2=O)cc1	5	x	x	x	x
CCOC(=O)c1ccccc1NC(=O)COc1ccccc1	7	-34	16	0.8	1.3
Cc1ccc(NC(=S)NCC2CCCO2)c(OC(F)F)c1 (stereo not drawn)	13	x	x	x	x
CCCOC(=O)c1c(NC(=O)CCCn2nc([N+](=O)[O-])cc2C)sc(C(=O)OC)c1C	19	x	x	x	x
COc1ccccc1N1CCN(C(=O)c2oc3cc(C)c(C)cc3c2C)CC1	5	74*	44	0.6	0.3
Cc1ccc2c(CC(=O)N3CCc4ccccc43)coc2c1	23	43	79*	0.2	0.6
COc1cccc(C2C(=O)N(C3CCCCC3)CC(=O)N2Cc2ccc(F)cc2)c1 (stereo not drawn)	23	46	47	0.5	0.5
CC1CCCN(c2nc3c(c(=O)n(C)c(=O)n3C)n2CCSc2nc3ccccc3o2)C1 (stereo not drawn)	12	51*	36	0.6	0.5
SMILES	Measles CPE	CYP2C9 inh	CYP2C19 inhib	CYP2C19 act	CYP2C9 activ
Cc1ccc2c(c1)c(=O)c1c3n2CCN(C(=O)CCl)C3CC1 (stereo not drawn)	18	41	-2	1	0.6
Cc1ccc(-n2nnnc2SCC(=O)c2cc(C)n(CC3CCCO3)c2C)cc1 (stereo not drawn)	20	-13	42	0.6	1.1
Cc1ccc(NCCC(=O)c2ccc(Cl)cc2)cc1C	9	5	59*	0.4	1
NC(=O)c1c(NC(=O)CSc2nnc(Cc3ccccc3)n2Cc2ccco2)sc2c1CCC2	8	64*	25	0.8	0.4
COc1cc(C2NC(=S)NC(O)(C(F)(F)F)C2C(=O)c2cccs2)cc(OC)c1O (stereo not drawn)	32*	x	x	x	x
CCOC(=O)c1cnc(SCC(=O)Nc2ccc(N3CCOCC3)c(Cl)c2)nc1N	3	81*	12	0.9	0.2
O=C(Nc1ccccn1)c1ccc(Br)c(S(=O)(=O)N2CCCCC2)c1	8	x	x	x	x
O=C(NCc1ccccc1)c1ccc(-c2ccccc2F)o1	2	48	62*	0.4	0.5
O=C(NCc1ccc(N2CCCC2=O)cc1)Nc1cccc(Cl)c1	8	72*	59*	0.4	0.3
CCC1=NN(C(=O)Cc2ccc(OC)cc2)C(O)(C(F)(F)F)C1 (stereo not drawn)	7	10	53*	0.5	0.9
Cc1cc(C)cc(C(=O)NN2CCOCC2)c1	7	x	x	x	x
Cc1cccc(NS(=O)(=O)c2ccc(Br)s2)n1	8	31	68*	0.3	0.7
CCC1CCC2(CC1)NC(=O)N(CC(=O)Nc1cc(C)on1)C2=O (stereo not drawn)	6	x	x	x	x
COCc1nnc(NS(=O)(=O)c2ccccc2)s1	2	31	-12	1.1	0.7
CCOC(=O)c1nnn(-c2nonc2N)c1CSc1ccccn1	32	56*	20	0.8	0.4
O=[N+]([O-])c1cc(C(F)(F)F)ccc1NCCc1c[nH]c2ccc(O)cc12	20	75*	4	1	0.3
CCN(CC)C(=O)C1CCN(S(=O)(=O)c2ccc(C3CNC(=O)C3)cc2)CC1 (stereo not drawn)	17	18	3	1	0.8
CCNS(=O)(=O)c1ccc(NC(=O)c2cccnc2)cc1	10	78*	-1	1	0.2
Cc1ccc(S(=O)(=O)NCC2CCCO2)cc1[N+](=O)[O-] (stereo not drawn)	21	x	x	x	x
C=CCc1ccc(OCc2ccc(C(=O)OC)o2)c(OC)c1	13	68*	44	0.6	0.3
Cc1ccc(CN(c2ccc(C(=O)Nc3ccc4c(c3)OCO4)cc2)S(C)(=O)=O)cc1	10	40	44	0.6	0.6
CCCCNC(=O)C1CCCN1C(=O)Nc1cccc(OC)c1 (stereo not drawn)	6	-8	-7	1.1	1.1
COc1ccc(S(=O)(=O)N(C)CC(=O)N2CCC(C(N)=O)CC2)cc1	7	-31	-5	1	1.3
CCc1nnc(SCc2ccc(OC)c(Br)c2)n1N	14	-27	58*	0.4	1.3
COc1ccccc1CN(CC(=O)NCc1ccc2c(c1)OCO2)C(=O)c1ccc2c(c1)OCCO2	15	x	x	x	x
COCCOC(=O)c1c(C)oc2ccc(OC(=O)c3ccc4c(c3)OCO4)cc12	10	87*	-10	1.1	0.1
O=c1ccc(NS(=O)(=O)c2ccc(Cl)cc2)cn1Cc1ccc(Cl)c(Cl)c1	3	90*	97*	0	0.1
